# PubChem BioAssay (Tox21)
# Unmarked numbers belong to inactive results. The source made the active and inactive calls. Calls come from the whole dose curve; as a rule, active = well fitted curve in the direction sought with a large enough effect in the repeat runs; inconclusive = weak or mixed curves; inactive = flat fitted curve, though single readings scatter.
# Assay: qHTS assay to test for compound auto fluorescence at 590 nm (red) in HepG2 cell free culture (AID 720684)
# Details: cell-free medium autofluorescence, red 540/590 nm; series mostly up to 91.3 µM; fluorescence, % of Rose Bengal: at the top concentration
# Method in brief: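 Compounds are added to culture medium (MEM, 10% FBS) lacking cells, then fluorescence is read at excitation 540 nm, emission 590 nm, with Rose Bengal sodium as the equivalency standard.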
# % is set by controls: 0 for no effect and ±100 for the full control effect.
Structure (SMILES),"fluorescence, % of Rose Bengal",outcome
NO,-0.0186% [at 95.7 µM],
CC1=NN(c2cccc(S(=O)(=O)O)c2)C(=O)C1,0.0114%,
O=C(c1ccccc1)C1(O)CCCCC1,0.0454%,
[O-][n+]1cccc(CO)c1,0.0694% [at 46 µM],
CCCCCCCCCCCCCCCCCCO,0.378% [at 46 µM],
CN1CCN(c2cc3c(nn2)Oc2ccccc2N3C)CC1,-0.116% [at 46 µM],
Nc1ccn([C@@H]2O[C@H](CO)[C@@H](O)C2O)c(=O)n1 (some centres not stated),,inactive
COc1cc(-c2ccc(=O)[nH]n2)ccc1OC(F)F,-0.0542% [at 46 µM],
CC(=O)c1cnccn1,-0.147% [at 95.7 µM],
CCCCc1ccc2c(n1)[C@@H](c1ccc(OC)cc1C[C@H](C)C(=O)O)[C@H](C(=O)O)[C@H]2c1ccc2c(c1)OCO2,0.0444%,
CNC(=O)Nc1ccc(Cl)c(Cl)c1,-0.115%,
O=C(O)c1cc(C(=O)O)cc(C(=O)O)c1,-0.23% [at 95.7 µM],
COC(=O)Nc1ccc(Cl)c(Cl)c1,-0.0159%,
CCC(C(=O)NC(=O)NC(C)=O)c1ccccc1 (configuration not stated),0.283% [at 46 µM],
CCCCS(=O)(=O)N[C@@H](Cc1ccc(OCCCCC2CCNCC2)cc1)C(=O)O,0.0097% [at 46 µM],
CCC(C)(CN(C)C)OC(=O)c1ccccc1 (configuration not stated),-0.0837% [at 18.6 µM],

# Assay: qHTS assay to test for compound auto fluorescence at 460 nm (blue) in HepG2 cell free culture (AID 720685)
# Details: Cell-free culture medium, blue autofluorescence 405/460 nm; series mostly up to 91.3 µM; fluorescence, % of fluorescent control: at the top concentration
# Method in brief: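 Compound (23 nL) or DMSO pinned into cell-free MEM with 10% FBS; blue fluorescence read at 405/460 nm excitation/emission, expressed as auto-fluorescence equivalency to triamterene.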
Structure (SMILES),"fluorescence, % of fluorescent control",outcome
Nc1ccn([C@@H]2O[C@H](CO)[C@@H](O)C2(F)F)c(=O)n1,-0.0361% [at 46 µM],
Clc1cc(Cl)c(Cl)nc1Cl,0.0742%,
C=COC(=O)C(C)(CC)CCC(C)C (configuration not stated),-0.201%,
CC1=NS(=O)(=O)c2cc(Cl)ccc2N1,0.0785% [at 46 µM],
Cc1ccc(C(=O)c2ccc(CC(=O)O)n2C)cc1,-0.117% [at 18.6 µM],
CN(C)CCN(C)CCN(C)C,-0.0299%,
CN(C)[C@@H]1C(=O)C(C(=O)NCN2CCCC2)=C(O)[C@@]2(O)C(=O)C3=C(O)c4c(O)cccc4[C@@](C)(O)C3C[C@@H]12 (some centres not stated),,inactive
CC(C)CC(C)(N)C#N (configuration not stated),-0.0301% [at 95.7 µM],
C=C(C)C(=O)OCCOCCOCCOCCOC(=O)C(=C)C,-0.145%,
CO[C@@]1(NC(=O)C(C(=O)O)c2ccc(O)cc2)C(=O)N2C(C(=O)O)=C(CSc3nnnn3C)CO[C@@H]21 (some centres not stated),0.334% [at 18.6 µM],
C[N+]1(C)CCCC(OC(=O)C(O)(c2ccccc2)c2ccccc2)C1 (configuration not stated),-0.0313% [at 18.6 µM],
COc1cc(C(=O)NCc2ccc(OCCN(C)C)cc2)cc(OC)c1OC,-0.0208% [at 18.6 µM],
CN1CCC(=C2c3ccccc3CCc3cccnc32)CC1,-0.0184% [at 46 µM],
NO,0.0356% [at 95.7 µM],
O=C(CO)[C@@H](O)[C@H](O)[C@H](O)CO,,inactive
CC1=NN(c2cccc(S(=O)(=O)O)c2)C(=O)C1,-0.0012%,
O=C(c1ccccc1)C1(O)CCCCC1,-0.124%,
CCCCc1nc(Cl)c(CO)n1Cc1ccc(-c2ccccc2-c2nn[nH]n2)cc1,-0.0114% [at 46 µM],

Structure (SMILES),"fluorescence, % of fluorescent control",outcome
[O-][n+]1cccc(CO)c1,0.0443% [at 46 µM],
CCCCCCCCCCCCCCCCCCO,0.0221% [at 46 µM],
CN1CCN(c2cc3c(nn2)Oc2ccccc2N3C)CC1,0.953% [at 46 µM],
OCCc1ccccn1,-0.137%,
Nc1ccn([C@@H]2O[C@H](CO)[C@@H](O)C2O)c(=O)n1 (some centres not stated),,inactive
COCCOC[C@H](CC1(C(=O)NC2CCC(C(=O)O)CC2)CCCC1)C(=O)Oc1ccc2c(c1)CCC2 (some centres not stated),0.001%,
COc1cc(-c2ccc(=O)[nH]n2)ccc1OC(F)F,-0.023% [at 46 µM],
CC(=O)c1cnccn1,0.0244% [at 95.7 µM],
CCCCc1ccc2c(n1)[C@@H](c1ccc(OC)cc1C[C@H](C)C(=O)O)[C@H](C(=O)O)[C@H]2c1ccc2c(c1)OCO2,-0.141%,
CNC(=O)Nc1ccc(Cl)c(Cl)c1,-0.0022%,
O=C(O)c1cc(C(=O)O)cc(C(=O)O)c1,-0.169% [at 95.7 µM],
COC(=O)Nc1ccc(Cl)c(Cl)c1,0.0972%,
CCC(C(=O)NC(=O)NC(C)=O)c1ccccc1 (configuration not stated),0.0429% [at 46 µM],
CCCCS(=O)(=O)N[C@@H](Cc1ccc(OCCCCC2CCNCC2)cc1)C(=O)O,0.0053% [at 46 µM],
CCC(C)(CN(C)C)OC(=O)c1ccccc1 (configuration not stated),0.131% [at 18.6 µM],
OCCCCCO,0.0025% [at 95.7 µM],
Nc1ccn([C@@H]2O[C@H](CO)[C@@H](O)[C@@H]2O)c(=O)n1,0.0187%,
CC[N+](CC)(CC(=O)Nc1c(C)cccc1C)Cc1ccccc1 (tested in a mixture with another compound),0.0248%,
